Drawing on PubChem BioAssay (EPA / NIEHS), this text covers outcome and AC50 for two compounds.

Read-out in assay [1]: solute carrier (SLCO1B1), SLCO1B1 (gene 10599)
Description: LTEA_HepaRG_SLCO1B1: Life Technologies and Expression Analysis (LTEA) Assay for solute carrier (SLCO1B1) using HepaRG (AID 2283530). The settings on record: mRNA level, 48 h; actives raise or lower the signal. In outline:
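Differentiated human HepaRG cells, plated 48 h, switched to serum-free induction medium and exposed in duplicate for 48 h to 8 half-log concentrations (top 100 uM) in 0.5% DMSO. SLCO1B1 mRNA by TaqMan qRT-PCR, normalized to ACTB/GAPDH/POLR2A.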

Read-out in assay [2]: sulfotransferase 2A1 (SULT2A1), SULT2A1 (gene 6822)
Description: LTEA_HepaRG_SULT2A1: Life Technologies and Expression Analysis (LTEA) Assay for sulfotransferase 2A1 (SULT2A1) using HepaRG (AID 2283531). To be noted: mRNA level, 48 h; actives raise or lower the signal. In outline: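 Differentiated human HepaRG cells in serum-free induction medium were exposed for 48 h to eight half-log concentrations (top 100 uM, 0.5% DMSO). SULT2A1 mRNA was measured by qRT-PCR, normalized to ACTB, GAPDH and POLR2A, and fitted bidirectionally against DMSO.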

Read-out in assay [3]: Transforming Growth Factor (TGFA), TGFA (gene 7039)
Put plainly: LTEA_HepaRG_TGFA: Life Technologies and Expression Analysis (LTEA) Assay for Transforming Growth Factor (TGFA) using HepaRG (AID 2283532). The settings on record: mRNA level, 48 h; actives raise or lower the signal. In outline: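 Differentiated HepaRG cells exposed 48 hours in serum-free induction medium, 0.5% DMSO vehicle, 8-point half-log series from 100 uM, in duplicate. TGFA mRNA by TaqMan qRT-PCR, normalised to ACTB, GAPDH, POLR2A; bidirectional fit versus DMSO.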

Read-out in assay [4]: Transforming Growth Factor (TGFB1), TGFB1 (gene 7040)
Description: LTEA_HepaRG_TGFB1: Life Technologies and Expression Analysis (LTEA) Assay for Transforming Growth Factor (TGFB1) Transporter using HepaRG (AID 2283533). The settings on record: mRNA level, 48 h; actives raise or lower the signal. In outline:
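Differentiated human HepaRG cells in serum-free induction medium were exposed in duplicate for 48 h to eight concentrations (top 100 uM, half-log steps, 0.5% DMSO). TGFB1 mRNA was quantified by qRT-PCR, normalized to ACTB, GAPDH, POLR2A, and fitted bidirectionally against DMSO.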

Read-out in the next assay: TIMP1, TIMP1 (gene 7076)
Description: LTEA_HepaRG_TIMP1: Life Technologies and Expression Analysis (LTEA) Assay for TIMP1 using HepaRG (AID 2283534).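 On outcome: TaqMan qRT-PCR signal normalized to ACTB GAPDH and POLR2A housekeeping genes.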 To be noted: mRNA level, 48 h; actives raise or lower the signal. In outline:
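Differentiated human HepaRG cells in serum-free induction medium were exposed 48 h to chemicals (8 half-log concentrations, top 100 uM, 0.5% DMSO). TIMP1 mRNA was quantified by TaqMan qRT-PCR, normalized to ACTB/GAPDH/POLR2A; bidirectional fit versus DMSO.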

Read-out in assay [5]: Tumor necrosis factor receptor 1 (TNFRSF1A), TNFRSF1A (gene 7132)
Put plainly: LTEA_HepaRG_TNFRSF1A: Life Technologies and Expression Analysis (LTEA) Assay for Tumor necrosis factor receptor 1 (TNFRSF1A) using HepaRG (AID 2283535). The settings on record: mRNA level, 48 h; actives raise or lower the signal. In outline: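 Differentiated human HepaRG cells were exposed in duplicate for 48 h in serum-free induction medium to eight concentrations (top 100 uM, half-log steps, 0.5% DMSO). TNFRSF1A mRNA was quantified by qRT-PCR, normalized to ACTB, GAPDH and POLR2A, then fitted bidirectionally against DMSO.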

Read-out in assay [6]: Thyroid Hormone Responsive (THRSP), THRSP (gene 7069)
Description: LTEA_HepaRG_THRSP: Life Technologies and Expression Analysis (LTEA) Assay for Thyroid Hormone Responsive (THRSP) using HepaRG (AID 2283536). To be noted: mRNA level, 48 h; actives raise or lower the signal. In outline: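 Differentiated HepaRG cells treated 48 h in serum-free induction medium with 8 half-log concentrations up to 100 uM (0.5% DMSO), duplicates. THRSP mRNA by TaqMan qRT-PCR normalised to ACTB, GAPDH, POLR2A; bidirectional fit versus DMSO.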

Read-out in assay [7]: Cellular tumor antigen p53 (Homo sapiens) (UniProt P04637)
Description: LTEA_HepaRG_TP53: Life Technologies and Expression Analysis (LTEA) Assay for Tumor Protein P53 (TP53) using HepaRG (AID 2283537). To be noted: mRNA level, 48 h; actives raise or lower the signal. In outline: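 Read-out is TP53 transcript level by microfluidic qRT-PCR, normalised to three housekeeping genes and fitted bidirectionally against DMSO. Human HepaRG cells received compounds for 48 h, highest concentration 100 uM.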

Read-out in assay [8]: UDP glucuronosyltransferase (UGT1A1), UGT1A1 (gene 54658)
Description: LTEA_HepaRG_UGT1A1: Life Technologies and Expression Analysis (LTEA) Assay for UDP glucuronosyltransferase (UGT1A1) using HepaRG (AID 2283538). To be noted: mRNA level, 48 h; actives raise or lower the signal. In outline: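 HepaRG cells, 0.5% DMSO vehicle, 48 h exposure in serum-free induction medium to 8-point half-log series topping at 100 uM, in duplicate. UGT1A1 mRNA by Fluidigm qRT-PCR, normalized to ACTB/GAPDH/POLR2A; bidirectional fit versus DMSO.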

Read-out in assay [9]: X-box binding protein 1 (XBP1), XBP1 (gene 7494)
Description: LTEA_HepaRG_XBP1: Life Technologies and Expression Analysis (LTEA) Assay for X-box binding protein 1 (XBP1) using HepaRG (AID 2283540). To be noted: mRNA level, 48 h; actives raise or lower the signal. In outline:
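Differentiated human HepaRG cells in serum-free induction medium were exposed in duplicate for 48 h to eight half-log concentrations up to 100 uM in 0.5% DMSO. XBP1 mRNA was quantified by qRT-PCR, normalised to ACTB, GAPDH and POLR2A, with bidirectional fitting against DMSO.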

Assay [10] in a line: LTEA_HepaRG_LDH_cytotoxicity: Cytotoxicity Assessment in the Life Technologies and Expression Analysis (LTEA) Assay (AID 2283563; active means hit-call score of the fitted dose curve at least 0.9, where 1 is the maximum;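 on AC50: LDH activity released into spent culture medium as a marker of cell death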). In outline:
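Differentiated human HepaRG cells, plated 48 h beforehand, were switched to serum-free induction medium and exposed for 48 h to eight half-log concentrations (top 100 uM) in 0.5% DMSO. LDH was measured in spent medium; activity was fitted relative to DMSO vehicle.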

Assay [11] can be described thus: ATG_XTT_Cytotoxicity: Cytotoxicity Assessment in the Attagene TRANS-FACTORIAL HepG2 Assay (AID 2283584; active means hit-call score of the fitted dose curve at least 0.9, where 1 is the maximum;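 on AC50: cells exposed to compound for 24 h before reading; active means loss of viability signal versus DMSO baseline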). In outline: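 HepG2 human liver cells, transiently transfected with multiple GAL4-UAS reporter units, were dosed and read at 24 h by XTT as cell number. Loss of signal was fitted relative to DMSO negative control baseline.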
Assay [12] addresses Cellular tumor antigen p53 (Homo sapiens) (UniProt P04637). Description: TOX21_p53_BLA_p2_ratio: Tox21 HCT-116 p53 Agonism Beta-lactamase Assay, Ratio, Phase 2 (AID 2283592; active means hit-call score of the fitted dose curve at least 0.9, where 1 is the maximum). In outline: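 HCT116 cells carrying a p53-responsive beta-lactamase reporter were plated, incubated 5 h at 37C, then dosed with compounds in DMSO (217-fold dilution) for 16 h. CCF4-AM substrate was added for 2 h at room temperature; the 460/530 nm emission ratio gave gain-of-signal activity relative to DMSO.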

Assay [13] is described as follows: TOX21_p53_BLA_p3_viability: Viability Assessment in the Tox21 HCT-116 p53 Agonism Beta-lactamase Assay, Phase 3 (AID 2283593; active means hit-call score of the fitted dose curve at least 0.9, where 1 is the maximum;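 further: cells exposed to compound for 16 h before reading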). In outline: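 HCT116 cells, 4000/well, dosed 5 h after plating by pin transfer (217-fold dilution from DMSO stock) and incubated 16 h at 37C, 5% CO2. Viability read as ATP luminescence with CellTiter-Glo after 30 min at room temperature.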

Assay [14] has as its target Cellular tumor antigen p53 (Homo sapiens) (UniProt P04637). Description: TOX21_p53_BLA_p3_ratio: Tox21 HCT-116 p53 Agonism Beta-lactamase Assay, Ratio, Phase 3 (AID 2283596; active means hit-call score of the fitted dose curve at least 0.9, where 1 is the maximum). In outline: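 HCT116 p53-bla cells (4000/well) given compound in DMSO (217-fold dilution) after 5 h, incubated 16 h at 37C. CCF4-AM substrate 2 h at room temperature; 460/530 nm emission ratio, gain fitted against DMSO.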

Assay [15] in a line: TOX21_p53_BLA_p4_viability: Viability Assessment in the Tox21 HCT-116 p53 Agonism Beta-lactamase Assay, Phase 4 (AID 2283597; active means hit-call score of the fitted dose curve at least 0.9, where 1 is the maximum;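 further: hits lower the luminescence signal meaning cytotoxicity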). In outline: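 HCT116 p53-bla cells (4000/well) rested 5 h at 37C, then received compounds in DMSO (217-fold dilution) for 16 h at 37C, 5% CO2. CellTiter-Glo was added after the CCF4-AM read, and luminescence was read after 30 min at room temperature.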

The target in assay [16] is Cellular tumor antigen p53 (Homo sapiens) (UniProt P04637). Put plainly: TOX21_p53_BLA_p5_ratio: Tox21 HCT-116 p53 Agonism Beta-lactamase Assay, Ratio, Phase 5 (AID 2283599; active means hit-call score of the fitted dose curve at least 0.9, where 1 is the maximum). In outline: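 HCT-116 p53-bla cells (4000/well) plated 5 h, dosed with compound (217-fold DMSO dilution) for 16 h at 37 C; CCF4-AM substrate 2 h at room temperature. Activity is the 460/530 nm emission ratio (405 nm excitation), fitted in gain-of-signal direction versus DMSO.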

Assay [17] in a line: TOX21_p53_BLA_p5_viability: Viability Assessment in the Tox21 HCT-116 p53 Agonism Beta-lactamase Assay, Phase 5 (AID 2283600; active means hit-call score of the fitted dose curve at least 0.9, where 1 is the maximum). In outline: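 Cells were plated at 4000/well, rested 5 h at 37C, then given compounds in DMSO (217-fold dilution) for 16 h at 37C, 5% CO2. Following the CCF4-AM beta-lactamase read, CellTiter-Glo was added and luminescence was read after 30 min at room temperature.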

The target of assay [18] is Cellular tumor antigen p53 (Homo sapiens) (UniProt P04637). Description: TOX21_p53_BLA_p4_ratio: Tox21 HCT-116 p53 Agonism Beta-lactamase Assay, Ratio, Phase 4 (AID 2283601; active means hit-call score of the fitted dose curve at least 0.9, where 1 is the maximum). In outline: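 HCT-116 p53 beta-lactamase reporter cells (4000/well) preincubated 5 h, then compound (217-fold dilution of DMSO stock) for 16 h at 37C. CCF4-AM substrate added 2 h at room temperature; 460/530 nm emission ratio fitted upward versus DMSO.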

Read-out in assay [19]: UDP glucuronosyltransferase (UGT1A6), UGT1A6 (gene 54578)
Put plainly: LTEA_HepaRG_UGT1A6: Life Technologies and Expression Analysis (LTEA) Assay for UDP glucuronosyltransferase (UGT1A6) using HepaRG (AID 2283539). To be noted: mRNA level, 48 h; actives raise or lower the signal. In outline:
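Human HepaRG cells were dosed for 48 h in serum-free induction medium with 0.5% DMSO vehicle, eight-point half-log series from 100 uM, in duplicate. UGT1A6 mRNA was measured by qRT-PCR, normalized to ACTB, GAPDH, POLR2A, and fitted bidirectionally against DMSO.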

Several values for one entry are separate records, joined by “and”; a condition that tells them apart may be missing. Identical values can stand only once. Inconclusive results are not listed. Some structures have more than one record in an assay (separate samples or runs), and their calls can disagree. Activity calls are given as the source filed them. How the source made its calls, unless noted: active means hit-call score of the fitted dose curve at least 0.9, where 1 is the maximum; inactive means score below 0.9.

Sequence of Cellular tumor antigen p53 (Homo sapiens) (P04637 whole entry, looked up): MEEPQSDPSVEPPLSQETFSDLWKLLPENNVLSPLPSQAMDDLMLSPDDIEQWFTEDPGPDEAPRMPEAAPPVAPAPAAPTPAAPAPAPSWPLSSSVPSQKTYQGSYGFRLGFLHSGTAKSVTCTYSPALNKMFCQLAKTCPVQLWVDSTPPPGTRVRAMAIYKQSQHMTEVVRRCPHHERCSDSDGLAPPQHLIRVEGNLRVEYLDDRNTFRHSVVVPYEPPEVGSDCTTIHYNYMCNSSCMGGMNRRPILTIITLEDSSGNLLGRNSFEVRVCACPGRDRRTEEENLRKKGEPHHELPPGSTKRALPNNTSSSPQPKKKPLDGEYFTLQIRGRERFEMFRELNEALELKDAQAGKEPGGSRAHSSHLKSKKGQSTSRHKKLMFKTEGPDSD

In general, AC50 refers to the midpoint of the concentration-response curve, whichever way the signal moves. Take `Oc1cc(Cl)ccc1Oc1ccc(Cl)cc1Cl`: the outcome is “inactive” in assay [1]; “inactive” in [2]; “inactive” in assay [3]; “inactive” in assay [4]; “inactive” with TIMP1, TIMP1 (gene 7076); “inactive” in assay [5]. The result in [6], in assay [7], in [8], in [9], in [11] and in assay [12] was inactive. Besides, the compound was called inactive in [15], in assay [16], in assay [17] and in assay [18]. Also, the AC50 in the assay with TIMP1, TIMP1 (gene 7076) was 10.1 µM (active); in assay [5], 10.1 µM (active); in assay [6] it was 94.7 µM (active); in [10], 78.6 µM (active) and 78.2 µM (active) and 78 µM (active); in assay [11], 66.3 µM (active) and 51.2 µM (active) and 39.8 µM (active); in assay [12], 73.1 µM (active). Also, the AC50 in [13] was 54.2 µM (active); in [14], 78.1 µM (active); in assay [15] it was 41.3 µM (active); in [16], 81.1 µM (active); in assay [17] it was 48 µM (active); in assay [18] it was 79 µM (active).

Regarding `COc1nn(CSP(=S)(OC)OC)c(=O)s1`, the outcome is “inactive” in assay [1]; “inactive” in [2]; “inactive” in assay [3]; “inactive” in assay [4]; “inactive” with TIMP1, TIMP1 (gene 7076); “inactive” in [5]. For the same compound, the compound was classed as inactive in assay [6], in assay [7], in [19], in assay [9], in assay [10] and in assay [12]. The compound was called inactive in [13], in assay [14], in assay [15], in assay [16], in assay [17] and in [18]. In assay [8], the AC50 was 15.1 µM (active).
